Results filed as inconclusive are left out. The source made the active and inactive calls. Calls come from the whole dose curve; as a rule, active = well fitted inhibition curve with a large enough effect; inconclusive = small, poorly fitted or top-dose-only effect; inactive = flat fitted curve, though single readings scatter. Numbered stars: 1 amine (or outer) side, 2 acyl side, 3 side chain; on linkers, the order of the positions; unused ones are H or OH. Bridge positions count the residues as written; N and C are the ends. Square brackets hold non-standard residues; d marks the D form. Peptide text beside a SMILES is read from it. * marks the point of attachment. ξ: configuration not given here. ΔAla(Z-3-ureido) = NC(=O)N/C=C(\N)C(=O)O; X2 = NC1=NC(O)CC(C(N[*:1])C(=O)[*:2])N1; ξβ3hOrn = NCCCC(N)CC(=O)*; Dap = NC[CH](N)C(=O)O
Legend:
Assay in all cases: qHTS profiling for inhibitors of Plasmodium falciparum proliferation (AID 504749); note: nearly all actives have a fitted effect of over 60% in size
Settings in all cases: P. falciparum in erythrocytes, SYBR Green DNA, 72 h; series mostly up to 28.7 µM
7G8 = test system: 7G8
Summary of the method: (§1)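 Each compound contacts P. falciparum-infected red blood cells for 72 h at 37 C; lysis buffer (Tris, EDTA, saponin, Triton X, SYBR Green I) is added and fluorescence measured next morning; values normalized to controls.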

AA1029 = test system: AA1029
Summary of the method: as §1

C2A = test system: C2A
Summary of the method: as §1

CP192 = test system: CP192
Summary of the method: as §1

CP194 = test system: CP194
Summary of the method: as §1

CP203 = test system: CP203
Summary of the method: as §1

CP217 = test system: CP217
Summary of the method: as §1

CP237 = test system: CP237
Summary of the method: as §1

CP266 = test system: CP266
Summary of the method: as §1

CP268 = test system: CP268
Summary of the method: as §1

CP269 = test system: CP269
Summary of the method: as §1

CP291 = test system: CP291
Summary of the method: as §1

CP315 = test system: CP315
Summary of the method: as §1

CP329 = test system: CP329
Summary of the method: as §1

DIV30 = test system: DIV30
Summary of the method: as §1

JCK = test system: JCK
Summary of the method: as §1

PC26 = test system: PC26
Summary of the method: as §1

TAB109 = test system: TAB109
Summary of the method: as §1

HB3 = test system: HB3
Summary of the method: as §1

P94_40 = test system: P94_40
Summary of the method: as §1

Measured: Potency
Potency is the fitted concentration of half-maximal effect.

CCC1NC(=O)C(NC(=O)c2ncccc2O)C(C)OC(=O)C(c2ccccc2)NC(=O)C2CC(=O)CCN2C(=O)C(Cc2ccccc2)N(C)C(=O)C2CCCN2C1=O (stereo not given)
active: 7G8 8.91 µM
not listed: HB3 | P94_40
inactive: all other assays above

NC(=O)CCC1NC(=O)C(Cc2ccccc2)NC(=O)C(Cc2ccc(O)cc2)NC(=O)CCSSCC(C(=O)N2CCCC2C(=O)NC(CCCN=C(N)N)C(=O)NCC(N)=O)NC(=O)C(CC(N)=O)NC1=O (stereo not given)
inactive: all assays above

CC(C)CC(NC(=O)C(COC(C)(C)C)NC(=O)C(Cc1ccc(O)cc1)NC(=O)C(CO)NC(=O)C(Cc1c[nH]c2ccccc12)NC(=O)C(Cc1cnc[nH]1)NC(=O)C1CCC(=O)N1)C(=O)NC(CCCN=C(N)N)C(=O)N1CCCC1C(=O)NNC(N)=O (stereo not given)
inactive: all assays above

CCC(C)C1NC(=O)C(Cc2ccc(O)cc2)NC(=O)C(N)CSSCC(C(=O)N2CCCC2C(=O)NC(CC(C)C)C(=O)NCC(N)=O)NC(=O)C(CC(N)=O)NC(=O)C(CCC(N)=O)NC1=O (stereo not given)
inactive: all assays above

NCCCC(N)CC(=O)NC1CNC(=O)C(C2CC(O)N=C(N)N2)NC(=O)/C(=C/NC(N)=O)NC(=O)C(CO)NC(=O)C(CO)NC1=O (stereo not drawn) (ξβ3hOrn-[Dap]SS[ΔAla(Z-3-ureido)][X2]; lactam 1-C; configuration not given here)
inactive: all assays above

CC1(C)C(/C=C/C=C/C=C/C=C2\N(CCCCS(=O)(=O)O)c3ccc4ccccc4c3C2(C)C)=[N+](CCCCS(=O)(=O)[O-])c2ccc3ccccc3c21
not listed: CP217
inactive: all other assays above

C=CC1=C(C(=O)O)N2C(=O)[C@@H](NC(=O)C(N=O)c3csc(N)n3)[C@H]2SC1 (stereo not given in full)
inactive: all assays above

O=C1/C(=C\c2cccs2)CCC/C1=C/c1cccs1
not listed: 7G8
inactive: all other assays above

O=C(OCC1OC(OC(=O)c2cc(O)c(O)c(OC(=O)c3cc(O)c(O)c(O)c3)c2)[C@@H](OC(=O)c2cc(O)c(O)c(OC(=O)c3cc(O)c(O)c(O)c3)c2)C(OC(=O)c2cc(O)c(O)c(OC(=O)c3cc(O)c(O)c(O)c3)c2)C1OC(=O)c1cc(O)c(O)c(OC(=O)c2cc(O)c(O)c(O)c2)c1)c1cc(O)c(O)c(OC(=O)c2cc(O)c(O)c(O)c2)c1 (stereo not given in full)
active: 7G8 2 µM | AA1029 2.51 µM | C2A 2.82 µM | CP192 7.57 µM | CP194 3.79 µM | CP203 4.26 µM | CP217 3.55 µM | CP237 2.51 µM | CP266 3.79 µM | CP268 3.38 µM | CP269 1.9 µM | CP315 5.36 µM | CP329 4.26 µM | DIV30 5.36 µM | HB3 2 µM | JCK 10 µM | P94_40 2.82 µM | PC26 7.57 µM | TAB109 2.82 µM
